Read-out in assay [1]: Urokinase-type plasminogen activator receptor (uPAR), PLAUR (gene 5329)
The assay can be described thus: BSK_4H_uPAR: BioMAP Diversity Plus: 4H Assay for Urokinase-type plasminogen activator receptor (uPAR) Biomarker Activity (AID 2283030). The conditions noted are these: primary human endothelial cells (HUVEC); actives raise or lower the signal. The gist of the method:
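Endpoint derived via bidirectional curve fitting against DMSO baseline; readout was ELISA detection of uPAR on umbilical vein endothelial cells at 24 h post-treatment, with SRB-stained parallel cultures assessing cytotoxicity.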

Read-out in assay [2]: Vascular endothelial growth factor receptor 2 (Homo sapiens) (UniProt P35968)
Briefly: BSK_4H_VEGFRII: BioMAP Diversity Plus: 4H Assay for Vascular endothelial growth factor receptor 2 (VEGFR2) Biomarker Activity (AID 2283031). The conditions noted are these: primary human endothelial cells (HUVEC); actives raise or lower the signal. The gist of the method: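 In this multiplexed HUVEC system, biomarker ELISA was performed after 24 h chemical exposure. Parallel SRB staining (TCA fixation, 560 nm) tracked cytotoxicity; DMSO served as baseline.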

Read-out in assay [3]: Human Leukocyte Antigen - DR isotype (HLADR), HLA-DRA (gene 3122)
Briefly: BSK_BE3C_HLADR: BioMAP Diversity Plus: BE3C Assay for Human Leukocyte Antigen - DR isotype (HLADR) Biomarker Activity (AID 2283032). The conditions noted are these: primary human bronchial epithelial cells; actives raise or lower the signal. Put shortly: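 ELISA read-out of HLA-DR on human lung bronchial epithelial primary cells, measured 24 h post-dosing. Both increases and decreases were scored relative to DMSO vehicle.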

Read-out in assay [4]: Vascular cell adhesion molecule 1 (VCAM1), VCAM1 (gene 7412)
Briefly: BSK_4H_VCAM1: BioMAP Diversity Plus: 4H Assay for Vascular cell adhesion molecule 1 (VCAM1) Biomarker Activity (AID 2283033).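 On outcome: cell-surface VCAM-1 protein measured by ELISA.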 The note with it: primary human endothelial cells (HUVEC); actives raise or lower the signal. Put shortly: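 ELISA read-out of VCAM-1 on human umbilical vein endothelium 24 hours after chemical dosing; gain or loss of signal was fitted relative to DMSO, with sulforhodamine B staining of parallel cultures flagging overt cytotoxicity.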

Read-out in assay [5]: Interferon-gamma inducible Protein 10 (IP10), CXCL10 (gene 3627)
Briefly: BSK_BE3C_IP10: BioMAP Diversity Plus: BE3C Assay for Interferon-gamma inducible Protein 10 (IP10) Biomarker Activity (AID 2283034). The conditions noted are these: primary human bronchial epithelial cells; actives raise or lower the signal. Put shortly: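 Chemical is dosed onto human lung bronchial epithelial primary cells, cultures are incubated 24 h, and IP-10 is then quantified by ELISA. Gain or loss of signal is fitted in both directions relative to DMSO.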

Read-out in assay [6]: Monokine induced gamma interferon (MIG), CXCL9 (gene 4283)
Briefly: BSK_BE3C_MIG: BioMAP Diversity Plus: BE3C Assay for Monokine induced gamma interferon (MIG) Biomarker Activity (AID 2283035).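 Further: MIG protein measured by ELISA in BE3C cultures after 24 h of dosing.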 The note with it: primary human bronchial epithelial cells; actives raise or lower the signal. The gist of the method: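 MIG level was determined by ELISA after 24 h chemical treatment of primary human bronchial epithelial cells. Values were fitted bidirectionally with DMSO as the negative control and activity baseline.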

Read-out in assay [7]: Transforming growth factor beta 1 (TGFb1), TGFB1 (gene 7040)
Briefly: BSK_BE3C_TGFb1: BioMAP Diversity Plus: BE3C Assay for Transforming growth factor beta 1 (TGFb1) Biomarker Activity (AID 2283036;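 further: TGF-b1 protein level measured by ELISA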). The note with it: primary human bronchial epithelial cells; actives raise or lower the signal. The gist of the method:
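Primary human lung bronchial epithelial cells; compound exposure 24 h; TGF-b1 by ELISA; bidirectional fit, DMSO baseline. Parallel SRB total-protein staining for cytotoxicity.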

Read-out in assay [8]: Plasminogen activator inhibitor-1 (PAI1), SERPINE1 (gene 5054)
Briefly: BSK_BE3C_PAI1: BioMAP Diversity Plus: BE3C Assay for Plasminogen activator inhibitor-1 (PAI1) Biomarker Activity (AID 2283037). The note with it: primary human bronchial epithelial cells; actives raise or lower the signal. Put shortly:
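Primary human lung bronchial epithelial cells; chemical dosing; 24 h; PAI-1 measured by ELISA; bidirectional fit referenced to DMSO as negative control.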

Read-out in assay [9]: urokinase plasminogen activator (uPA), PLAU (gene 5328)
The assay can be described thus: BSK_BE3C_uPA: BioMAP Diversity Plus: BE3C Assay for urokinase plasminogen activator (uPA) Biomarker Activity (AID 2283038).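 Further: uPA protein level quantified by ELISA in cell cultures; uPA read one day after compound addition.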 The conditions noted are these: primary human bronchial epithelial cells; actives raise or lower the signal. The gist of the method: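 Using confluent primary human lung bronchial epithelial cultures, we dosed chemicals, waited 24 h, then ran a uPA ELISA, fitting bidirectionally against DMSO.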

Read-out in assay [10]: Urokinase-type plasminogen activator receptor (uPAR), PLAUR (gene 5329)
Briefly: BSK_BE3C_uPAR: BioMAP Diversity Plus: BE3C Assay for Urokinase-type plasminogen activator receptor (uPAR) Biomarker Activity (AID 2283039).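 Further: uPAR protein level measured by ELISA on the cells; cells exposed to compound for one day before measurement.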 The note with it: primary human bronchial epithelial cells; actives raise or lower the signal. The gist of the method: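 Human bronchial epithelial primary cells; chemical exposure 24 h; uPAR by ELISA; bidirectional fit vs DMSO control.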

Read-out in assay [11]: Interleukin-6 (IL6), IL6 (gene 3569)
Briefly: BSK_CASM3C_IL6: BioMAP Diversity Plus: CASM3C Assay for Interleukin-6 (IL6) Biomarker Activity for (AID 2283040). The conditions noted are these: primary human coronary artery smooth muscle cells; actives raise or lower the signal.

Read-out in assay [12]: Tissue plasminogen activator (tPA), PLAT (gene 5327)
Briefly: BSK_BE3C_tPA: BioMAP Diversity Plus: BE3C Assay for Tissue plasminogen activator (tPA) Biomarker Activity (AID 2283041).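 Further: tPA level quantified by ELISA one day after compound addition.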 The conditions noted are these: primary human bronchial epithelial cells; actives raise or lower the signal. Put shortly:
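Primary human lung bronchial epithelial cultures receive test chemical; after 24 h, tPA is quantified by ELISA, and gain or loss of signal is fitted bidirectionally relative to DMSO baseline.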

Read-out in assay [13]: Interleukin-8 (IL8), CXCL8 (gene 3576)
The assay can be described thus: BSK_CASM3C_IL8: BioMAP Diversity Plus: CASM3C Assay for Interleukin-8 (IL8) Biomarker Activity (AID 2283042).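 Further: IL-8 protein level quantified by ELISA.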 The note with it: primary human coronary artery smooth muscle cells; actives raise or lower the signal.

Read-out in assay [14]: Human Leukocyte Antigen - DR isotype (HLADR), HLA-DRA (gene 3122)
Briefly: BSK_CASM3C_HLADR: BioMAP Diversity Plus: CASM3C Assay for Human Leukocyte Antigen - DR isotype (HLADR) Biomarker Activity (AID 2283043).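 Further: cell-surface HLA-DR protein level quantified by ELISA.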 The conditions noted are these: primary human coronary artery smooth muscle cells; actives raise or lower the signal.

Read-out in assay [15]: Macrophage colony-stimulating factor (MCSF), CSF1 (gene 1435)
Briefly: BSK_CASM3C_MCSF: BioMAP Diversity Plus: CASM3C Assay for Macrophage colony-stimulating factor (MCSF) Biomarker Activity (AID 2283044).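 Further: M-CSF protein amount quantified by ELISA after 24 h exposure.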 The note with it: primary human coronary artery smooth muscle cells; actives raise or lower the signal.

Read-out in assay [16]: Low-density lipoprotein receptor (LDLR), LDLR (gene 3949)
The assay can be described thus: BSK_CASM3C_LDLR: BioMAP Diversity Plus: CASM3C Assay for Low-density lipoprotein receptor (LDLR) Biomarker Activity (AID 2283045).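 Further: LDLR protein level on the cell surface quantified by ELISA.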 The note with it: primary human coronary artery smooth muscle cells; actives raise or lower the signal.

Read-out in assay [17]: Monocyte Chemoattractant Protein-1 (MCP1), CCL2 (gene 6347)
The assay can be described thus: BSK_CASM3C_MCP1: BioMAP Diversity Plus: CASM3C Assay for Monocyte Chemoattractant Protein-1 (MCP1) Biomarker Activity (AID 2283046).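 Further: MCP-1 level quantified by ELISA 24 h after dosing.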 The note with it: primary human coronary artery smooth muscle cells; actives raise or lower the signal.

Assay [18] in a line: BSK_CASM3C_Proliferation: Cell Proliferation Assessment in the BioMAP Diversity Plus: CASM3C Assay (AID 2283047).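 Further: sulforhodamine B total protein stain as relative cell number at 560 nm; sub-confluent cells exposed 48 h before staining; fitted both ways against DMSO so gain or loss of cell number.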 The conditions noted are these: primary human coronary artery smooth muscle cells.
Read-out in assay [19]: Monokine induced gamma interferon (MIG), CXCL9 (gene 4283)
Briefly: BSK_CASM3C_MIG: BioMAP Diversity Plus: CASM3C Assay for Monokine induced gamma interferon (MIG) Biomarker Activity (AID 2283048).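 Further: MIG protein level measured by ELISA.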 The conditions noted are these: primary human coronary artery smooth muscle cells; actives raise or lower the signal.

Read-out in assay [20]: serum amyloid A (SAA), SAA1 (gene 6288)
The assay can be described thus: BSK_CASM3C_SAA: BioMAP Diversity Plus: CASM3C Assay for serum amyloid A (SAA) Biomarker Activity (AID 2283049).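 Further: SAA protein level quantified by ELISA.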 The conditions noted are these: primary human coronary artery smooth muscle cells; actives raise or lower the signal.

Calls of active or inactive are those of the source. How the source made its calls: active means hit-call score of the fitted dose curve at least 0.9, where 1 is the maximum; inactive means score below 0.9.

Seven molecules from PubChem BioAssay (EPA / NIEHS) can be followed below.

`CCN(CC)c1ccccc1`: the outcome in assay [1], in [2], in [3], in assay [4], in assay [5] and in assay [6] was inactive. Further, the result in [7], in assay [8], in assay [9], in assay [10], in assay [11] and in assay [12] was inactive. Also, the outcome in assay [13], in assay [14], in assay [15], in assay [16], in assay [17] and in assay [18] was inactive. For the same molecule, the result in assay [19] and in assay [20] was inactive.

Turning to `CCOC(=O)c1ccccc1C(=O)OCC`, the result in [1], in assay [2], in assay [3], in assay [4], in assay [5] and in assay [6] was inactive. The outcome in assay [7], in assay [8], in [9], in assay [10], in [11] and in assay [12] was inactive. The outcome in assay [13], in assay [14], in assay [15], in [16], in assay [17] and in [18] was inactive. Moreover, the result in assay [19] and in assay [20] was inactive.

For the molecule `COCCOCCO`, the result in assay [1], in assay [2], in assay [3], in [4], in assay [5] and in assay [6] was inactive. For the same molecule, the result in [7], in assay [8], in assay [9], in assay [10], in [11] and in [12] was inactive. Also, the result in assay [13], in assay [14], in assay [15], in assay [16], in assay [17] and in assay [18] was inactive. The outcome in assay [19] and in [20] was inactive.

For the molecule `CC(C)(C)c1ccccc1OP(=O)(Oc1ccccc1)Oc1ccccc1`, the concentration at half-maximal activity (AC50) in [1] was 34.4 µM (active); in assay [3], 2.85 µM (active); in assay [4], 20 µM (active); in assay [16], 4.61 µM (active); in assay [18] it was 20 µM (active). Besides, the result in assay [2], in assay [5], in assay [6], in assay [7], in [8] and in [9] was inactive. The outcome in [10], in assay [11], in [12], in assay [13], in assay [14] and in [15] was inactive. The result in [17], in assay [19] and in assay [20] was inactive.

For `O=P1(N(CCCl)CCCl)NCCCO1` (stereo not given), the outcome in assay [1], in assay [2], in assay [3], in assay [4], in [5] and in assay [6] was inactive. In addition, the outcome in assay [7], in assay [8], in assay [9], in assay [10], in assay [11] and in assay [12] was inactive. For the same molecule, the outcome in [13], in assay [14], in assay [15], in [16], in assay [17] and in [18] was inactive. The outcome in assay [19] and in assay [20] was inactive.

`Nc1ccc([N+](=O)[O-])cc1Cl`: the result in assay [1], in assay [2], in [3], in assay [4], in assay [5] and in assay [6] was inactive. Moreover, the outcome in assay [7], in assay [8], in assay [9], in [10], in assay [11] and in [12] was inactive. The result in assay [13], in [14], in assay [15], in assay [16], in assay [17] and in assay [18] was inactive. Further, the result in assay [19] and in [20] was inactive.

As for `CCOP(=S)(OCC)SCn1nnc2ccccc2c1=O`, the result in assay [1], in assay [2], in assay [3], in [4], in [5] and in assay [6] was inactive. Besides, the outcome in assay [7], in assay [8], in assay [9], in assay [10], in assay [11] and in assay [12] was inactive. In addition, the result in [13], in assay [14], in assay [15], in assay [17], in assay [19] and in assay [20] was inactive. Also, the half-maximal activity concentration (AC50) is 32.3 µM (active) in assay [16] and 20 µM (active) in assay [18].

As usually defined, the AC50 is the concentration giving half of the maximal activity seen.
